# Test results published in PubChem BioAssay (Tox21).
# Results filed as inconclusive are left out. A call without a number means that no potency is given here. The source made the active and inactive calls. Calls come from the whole dose curve; as a rule, active = well fitted cell-killing curve with a large enough effect in the repeat runs; inconclusive = weak or mixed curves, or effect the other way; inactive = flat fitted curve, though single readings scatter.
# Assay: cAMP Responsive Elements (CRE) small molecule agonists, cell-based qHTS assay: qHTS cell viability counter screen (AID 2060914); note: nearly all actives have a fitted effect of over 50% in size
# Conditions: CRE-bla HEK293T viability, CellTiter-Glo luminescence, 5 h; series mostly up to 92.4 µM
# How it was run: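 Cytotoxicity counter screen multiplexed with the CRE-bla reporter assay in HEK 293T cells: 3 h compound exposure at 37 °C, followed by CellTiter-Glo luminescence measured in the same wells.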
row,Structure (SMILES),Potency
1,ClCCCCl,inactive
2,COc1ccc2c3c1O[C@H]1[C@H](O)CC[C@H]4[C@@H](C2)N(C)CC[C@@]341,inactive
3,Brc1ccc(Br)cc1,inactive
4,CCOP(=O)(OCC)SCCSCC,inactive
5,N#CC(c1ccccc1)c1ccccc1,inactive
6,CCCN(CCC)c1c([N+](=O)[O-])cc(C(C)C)cc1[N+](=O)[O-],inactive
7,CC(Oc1cccc(Cl)c1)C(=O)O (stereo unspecified),inactive
8,CCCCCCCCCCCOC(=O)c1ccccc1C(=O)OCCCCCCCCCCC,inactive
9,O=C(O)c1nc(Cl)ccc1Cl,inactive
10,O=C=NC1CCCCC1,inactive
11,ClCCN1CCCC1,inactive
12,C=CC(=O)OC,inactive
13,O=P(O)(O)c1ccccc1,inactive
14,C(COCC1CO1)OCC1CO1 (stereo unspecified),inactive
15,ClC(Cl)=C(c1ccc(Cl)cc1)c1ccccc1Cl,inactive
16,CN(C)C(=O)Nc1cccc(C(F)(F)F)c1,inactive
